# Where “and” joins values, the source holds several entries; their conditions need not be identical. Equal entries are not always repeated. Results filed as inconclusive are left out. A call without a number means that no potency is given here. Calls of active or inactive are those of the source. Unless noted, calls follow the shape of the dose curve; as a rule, active = well fitted curve in the direction sought with a large enough effect in the repeat runs; inconclusive = weak or mixed curves; inactive = no such curve, though single readings can be large; an effect the other way counts as inactive or inconclusive.
# Experiments:
# [1] = qHTS assay to identify small molecule agonists of the vitamin D receptor (VDR) signaling pathway - cell viability counter screen (AID 743224); also: nearly all actives have a fitted effect of over 50% in size; also: potency is read from the fitted curve at half-maximal effect
# How it was run: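 Luminescence from CellTiter-Glo, read after 30 min at room temperature, reports viability of VDR-bla cells treated with compounds for 16 h at 37C in the wells used for the beta-lactamase FRET read.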
# [2] = qHTS assay to identify small molecule antagonists of the vitamin D receptor (VDR) signaling pathway - cell viability counter screen (AID 743225); also: nearly all actives have a fitted effect of over 50% in size; also: potency is read from the fitted curve at half-maximal effect
# How it was run: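 Viability counter screen run in the same wells as the beta-lactamase reporter assay: HEK 293T VDR-UAS-bla cells, 16 h compound exposure at 37C with 3 nM (final) 1-alpha,25-dihydroxyvitamin D3. CellTiter-Glo luminescence, 30 min, room temperature.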
# [3] = qHTS assay to identify small molecule agonists of the NFkB signaling pathway - cell viability counter screen (AID 1159515; calls by dose curve; also: nearly all actives have a fitted effect of over 55% in size; also: potency is read from the fitted curve at half-maximal effect)
# How it was run: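 Luminescence from CellTiter-Glo (30 min, room temperature) gives viability, measured in the same wells as the beta-lactamase reporter read. Cells were NFkB-bla ME-180, 2,000 per well, treated 5 hr with compounds.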
# [4] = qHTS assay to identify small molecule agonists of the endoplasmic reticulum stress response signaling pathway - cell viability counter screen (AID 1159517; calls by dose curve; also: nearly all actives have a fitted effect of over 50% in size; also: potency is read from the fitted curve at half-maximal effect)
# How it was run: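 CellTiter-Glo was added to wells already read for beta-lactamase FRET, and luminescence was recorded 30 min later. Cells: ESRE-bla HeLa, 1,500 per well, compound exposure 5 hr at 37 C.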
# [5] = biological target: Nuclear receptor ROR-gamma (Homo sapiens) (UniProt P51449); assay: qHTS assay to identify small molecule antagonists of the retinoid-related orphan receptor gamma (ROR-gamma) signaling pathway (AID 1159521; also: nearly all actives have a fitted effect of over 50% in size; also: potency is read from the fitted curve at half-maximal effect)
# How it was run: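 Luminescence readout (ONE-Glo, 30 min RT) after 16 h doxycycline induction; loss of signal scored as antagonism. CHO cells with TET-inducible RORγ and RORE-LUC reporter; compounds added 2 h before 1 uM final doxycycline.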
# [6] = qHTS assay to identify small molecule agonists of the AP-1 signaling pathway - cell viability counter screen (AID 1159525; calls by dose curve; also: nearly all actives have a fitted effect of over 55% in size; also: potency is read from the fitted curve at half-maximal effect)
# How it was run: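 ME-180 AP-1-bla, 2500 cells/well, Opti-MEM + 0.5% dialyzed FBS; overnight 37 °C; cpd 15-pt titration, 5 h 37 °C; CellTiter-Glo 30 min RT; luminescence read; normalised to TOAB and DMSO controls.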
# [7] = qHTS assay to identify small molecule agonists of the RXR signaling pathway - cell viability counter screen (AID 1159529); also: nearly all actives have a fitted effect of over 50% in size; also: potency is read from the fitted curve at half-maximal effect
# How it was run: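 Luminescence from CellTiter-Glo (30 min, RT) measured viability in the same wells as the beta-lactamase reporter readout. Cells: GeneBLAzer RXR-alpha HEK 293T, 2% charcoal-stripped FBS. Compound exposure 16 hr, 37 C.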
# [8] = qHTS assay to identify small molecule antagonists of the retinoid acid receptor (RAR) signaling pathway - cell viability counter screen (AID 1159551); also: nearly all actives have a fitted effect of over 35% in size; also: potency is read from the fitted curve at half-maximal effect
# How it was run: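 Luminescent ATP quantitation (CellTiter-Glo) gave cell viability in C3RL4 cells exposed to test chemicals for 6 h at 37 C alongside 1 uM final retinol.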
# [9] = qHTS assay to identify small molecule agonists of the AP-1 signaling pathway (AID 1159526; calls by dose curve)
# [10] = qHTS assay to identify small molecule antagonists of the retinoic acid receptor (RAR) signaling pathway (AID 1159552; also: nearly all actives have a fitted effect of over 50% in size)
# How it was run: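 Luminescence from a RARE luciferase reporter in C3RL4 cells served as read-out. Cells received compounds together with 1 uM final retinol and incubated 6 hr at 37 C before detection reagent was added for 30 min at room temperature.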
# [11] = qHTS assay to identify small molecule antagonists of the retinoid-related orphan receptor gamma (ROR-gamma) signaling pathway - cell viability counter screen (AID 1159520); also: nearly all actives have a fitted effect of over 50% in size
# How it was run: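 Tet-on ROR gamma CHO cells (1,000/well) were plated 4 hr, given compounds in DMSO for 2 hr at 37 C, then induced with 1 uM final doxycycline for 16 hr. Viability was read as ATP by CellTiter-Glo luminescence after 30 min.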
# [12] = biological target: Retinoic acid receptor RXR-alpha (Homo sapiens) (UniProt P19793); assay: qHTS assay to identify small molecule agonists of the RXR signaling pathway (AID 1159527; calls by dose curve; also: nearly all actives have a fitted effect of over 35% in size)
# How it was run: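 Agonist mode; 9-cis retinoic acid positive control. HEK 293T UAS-bla reporter cells, 2% charcoal-stripped FBS, 16 hr compound exposure at 37 C/5% CO2. LiveBLAzer B/G FRET substrate 2 hr RT; ex 405, em 460/530 nm.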
# [13] = qHTS assay to identify small molecule agonists of the retinoic acid receptor (RAR) signaling pathway (AID 1159553); also: potency is read from the fitted curve at half-maximal effect
# How it was run: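 Luminescence from a RARE-driven luciferase reporter in C3RL4 cells served as the read-out, measured after 30 min with detection reagent at room temperature. Compounds in DMSO were applied for 6 hr at 37 C following overnight seeding.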
# [14] = qHTS assay to identify small molecule antagonists of the estrogen related receptor (ERR) signaling pathway (AID 1224819)
# How it was run: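 Seed ERR cells 2,000/well; rest 6 h at 37 C/5% CO2; pin compounds in DMSO; incubate 18 h at 37 C; add One-Glo; wait 30 min at room temperature; measure luminescence.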
# [15] = qHTS assay to identify small molecule agonists of the estrogen related receptor (ERR) signaling pathway (AID 1224820)
# How it was run: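 ERR reporter cell line (from NTP), 2,000 cells/well, incubated 6 h before compound addition, then 18 h at 37 C. Luminescence measured 30 min after One-Glo reagent at room temperature.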
# [16] = qHTS assay to identify small molecule agonists of the estrogen related receptor signaling pathway with the pleiotropic PPARgamma coactivator (PGC) (AID 1224823)
# How it was run: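 PGC/ERR reporter cells seeded 6 h, then exposed to compounds (23 nL in DMSO) for 18 h at 37 C. One-Glo luciferase luminescence read after 30 min at room temperature.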
# Sequence of Retinoic acid receptor RXR-alpha (Homo sapiens) (P19793 whole entry, looked up): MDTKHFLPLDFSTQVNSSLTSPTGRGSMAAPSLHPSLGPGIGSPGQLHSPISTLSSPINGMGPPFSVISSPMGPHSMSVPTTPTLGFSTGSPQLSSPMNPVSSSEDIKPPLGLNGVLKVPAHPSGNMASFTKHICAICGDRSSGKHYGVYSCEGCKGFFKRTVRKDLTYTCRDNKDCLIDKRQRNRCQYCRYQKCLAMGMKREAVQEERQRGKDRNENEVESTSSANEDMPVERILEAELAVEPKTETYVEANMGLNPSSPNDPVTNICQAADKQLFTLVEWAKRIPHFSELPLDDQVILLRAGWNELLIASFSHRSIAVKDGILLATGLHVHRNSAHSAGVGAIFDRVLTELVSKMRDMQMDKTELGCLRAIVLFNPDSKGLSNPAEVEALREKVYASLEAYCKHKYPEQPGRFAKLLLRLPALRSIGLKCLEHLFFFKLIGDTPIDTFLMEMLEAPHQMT
smiles,measurement,setting,value
C=CC(=O)OCC(CO)(COC(=O)C=C)COC(=O)C=C,Potency,[1],12.3 µM (active) and 13.8 µM (active)
same,Potency,[2],13.9 µM (active) and 15.5 µM (active)
same,Potency,[3],inactive
same,Potency,[4],21.9 µM (active)
same,Potency,[5],2.44 µM (active) and 6.86 µM (active)
same,Potency,[6],49.1 µM (active) and 49 µM (active)
same,Potency,[7],13.9 µM (active) and 12.3 µM (active)
same,Potency,[8],61.3 µM (active)
Oc1ccc2c(c1)-c1ccccc1C2,Potency,[3],inactive
same,Potency,[4],inactive
same,Potency,[5],inactive
same,Potency,[6],inactive
same,Potency,[9],inactive
same,Potency,[7],inactive
same,Potency,[10],inactive
Clc1ccc2n[nH]nc2c1,Potency,[1],inactive
same,Potency,[2],inactive
same,Potency,[3],inactive
same,Potency,[4],inactive
same,Potency,[11],inactive
same,Potency,[7],inactive
same,Potency,[8],inactive
NNc1nc(-c2ccccc2)cs1,Potency,[3],inactive
same,Potency,[4],inactive
same,Potency,[5],inactive
same,Potency,[6],inactive
same,Potency,[12],inactive
same,Potency,[8],inactive
same,Potency,[10],inactive
same,Potency,[13],70.5 µM (active)
CC(=O)SC[C@@H](Cc1ccccc1)C(=O)NCC(=O)OCc1ccccc1,Potency,[1],inactive
same,Potency,[2],inactive
same,Potency,[3],inactive
same,Potency,[4],inactive
same,Potency,[11],inactive
same,Potency,[9],inactive
same,Potency,[12],inactive
same,Potency,[7],inactive
same,Potency,[8],inactive
same,Potency,[10],inactive
same,Potency,[13],inactive
CCN(CCC#N)c1ccc(N=Nc2c(Cl)cc([N+](=O)[O-])cc2Cl)cc1,Potency,[1],inactive
same,Potency,[3],inactive
same,Potency,[4],inactive
same,Potency,[11],inactive
same,Potency,[6],inactive
same,Potency,[8],inactive
CCN(Cc1cccnc1)C(=O)c1cccc(Cl)c1[C@]1(C)C(=O)N(Cc2ccc(OC)cc2OC)c2ccc(Cl)cc21,Potency,[3],inactive
same,Potency,[4],inactive
same,Potency,[5],9.05 µM (active)
same,Potency,[6],inactive
O=C(Nc1cccc([N+](=O)[O-])c1)c1cc2ccccc2cc1O,Potency,[3],inactive
same,Potency,[4],inactive
same,Potency,[5],4.33 µM (active)
same,Potency,[6],inactive
same,Potency,[7],inactive
same,Potency,[8],inactive
CSc1ccc2c(c1)C(N1CCN(C)CC1)Cc1ccccc1S2 (configuration not stated),Potency,[1],23.7 µM (active)
same,Potency,[3],23.9 µM (active)
same,Potency,[4],19 µM (active)
same,Potency,[11],inactive
same,Potency,[6],inactive
same,Potency,[8],inactive
Fc1ccc(C(c2ccc(F)cc2)N2CCN(C/C=C/c3ccccc3)CC2)cc1,Potency,[1],29.8 µM (active)
same,Potency,[3],inactive
same,Potency,[4],inactive
same,Potency,[5],23.7 µM (active)
same,Potency,[6],inactive
same,Potency,[9],inactive
same,Potency,[8],inactive
same,Potency,[14],19.6 µM (active)
same,outcome,[15],inactive
same,outcome,[16],inactive
Nc1nc2ccccc2n1Cc1ccc(F)cc1,Potency,[1],inactive
same,Potency,[2],inactive
same,Potency,[3],inactive
same,Potency,[4],inactive
same,Potency,[5],10.6 µM (active)
same,Potency,[6],inactive
same,Potency,[8],inactive
same,Potency,[10],inactive
same,Potency,[13],inactive

# Reference: PubChem BioAssay (Tox21)
